Over roughly 68,000 sequences, “fluorescence intensity (a.u.)” has its median near 9,100; the highest 2% begin near 16,000. Only a selection was taken, and the highest values are over-represented in it overall.

This is an account of results in publication PMC7819943, “Rice protein-binding microarrays: a tool to detect cis-acting elements near promoter regions in rice”.

Chain of OsWRKY34 (Q0JBA9 entry or part of it): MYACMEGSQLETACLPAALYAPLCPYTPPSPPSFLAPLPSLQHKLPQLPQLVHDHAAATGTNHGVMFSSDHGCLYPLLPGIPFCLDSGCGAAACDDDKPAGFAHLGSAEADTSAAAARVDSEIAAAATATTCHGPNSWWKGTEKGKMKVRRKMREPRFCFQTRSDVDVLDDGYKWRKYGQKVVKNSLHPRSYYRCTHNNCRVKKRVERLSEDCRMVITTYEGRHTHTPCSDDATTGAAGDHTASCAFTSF

This experiment concerns the target OsWRKY34 (Oryza sativa, UniProt Q0JBA9 1-250). Nature of the experiment: protein-binding microarray (RPBM); PBS, 2% BSA, 51.3 ng/ul salmon testes DNA, 50 uM zinc acetate, 200 nM TF, 25 C, 1 h; high values mean tight binding. Conditions: protein: recombinant; tags: N-terminal polyhistidine and DsRed monomer fusion (pET32a); label: CyDye5-dUTP incorporated in the synthesized complementary strand; 3' TTTTT single-stranded linker to array surface; dsDNA, one strand shown. An outline of the steps: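 Binding signal here means per-feature fluorescence intensity in arbitrary units. The values were read on an Axon 4000B scanner after a custom Agilent array, double-stranded by primer extension with Cy5-dUTP, was incubated with 200 nM protein at 25 °C for 1 h in PBS with 2% BSA, salmon testes DNA and 50 µM zinc acetate, then washed. The proteins were transcription factors with an N-terminal polyhistidine tag and DsRed, expressed in E. coli BL21-CodonPlus and purified on Ni–NTA.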
For “ACTTCTACCTTTCGTTTTTCCACGCGCATATGCTTTTTGACGGAGTCACCTAGTGCAG”, the binding signal is 20300 fluorescence intensity (a.u.).

For the sequence “ATCACTTTATGCGCACTTTTCTTTGACGCCTTCCACAATTCGGAGTCACCTAGTGCAG”, the binding signal is 9560 fluorescence intensity (a.u.).

Turning to “ATTCGTTCTGGTTTTCTTCGGGGTTTATTGATTCACGCGACGGAGTCACCTAGTGCAG”, the binding signal was 18200 fluorescence intensity (a.u.).

Take “TTCTTTTCTTTTTCTTTTTCGTTTTCTTCTTATTCTTTTTCGGAGTCACCTAGTGCAG”: the binding signal was 12900 fluorescence intensity (a.u.).

Consider “CTTCACTCTTGATTCAAAAGGTTTTATTTTTTTTTCTGGTCGGAGTCACCTAGTGCAG”, for which the binding signal is 8530 fluorescence intensity (a.u.).

Take “TCCCACCTTCCGCTCGTTTTTCTTGAGCATATGCTTCTCACGGAGTCACCTAGTGCAG”: the binding signal was 10100 fluorescence intensity (a.u.).

As for “TCTTCTGAGTTCTTGTGTTTTCATACGTGCCAATCAAATGCGGAGTCACCTAGTGCAG”, the binding signal was 8310 fluorescence intensity (a.u.).

Regarding “ACCTTCGGTGTACTTTTTCCTTAGTCTGCCGGCTTATTTACGGAGTCACCTAGTGCAG”, the binding signal is 9490 fluorescence intensity (a.u.).

Turning to “GACAATTACTTAGTCCTCACCTACCGTCGACCTCACACGTCGGAGTCACCTAGTGCAG”, the binding signal was 10200 fluorescence intensity (a.u.).

As to “TTCAGAGTATTGTGATCCTTAAATCGAACCGTTGACTCTACGGAGTCACCTAGTGCAG”, the binding signal is 9490 fluorescence intensity (a.u.).

As for “AGCAGTTGTATTGTTGTGAAATTTAATTTGCTCTTTGACCCGGAGTCACCTAGTGCAG”, the binding signal was 8200 fluorescence intensity (a.u.).

Regarding “TCTTGTTCATTTCTCTCTTGCTCCGGCTCGCCTCGCATCGCGGAGTCACCTAGTGCAG”, the binding signal was 8300 fluorescence intensity (a.u.).

With “GGTAGACGGCGTCGTACCCGTCCTCCTCGCCGGACCGCATCGGAGTCACCTAGTGCAG”, the binding signal was 8840 fluorescence intensity (a.u.).

Turning to “TAATGTATGACGCCGTTGACTTTTTGATTAACGTTTGACCCGGAGTCACCTAGTGCAG”, the binding signal is 34800 fluorescence intensity (a.u.).

“TAATGTATGACGCCGTTGACTTTTTAACTAACGTTTGACCCGGAGTCACCTAGTGCAG”: the binding signal is 28700 fluorescence intensity (a.u.).

Turning to “TAATGTATAACGCCGTTAACTTTTTAACAAACGTTTGACCCGGAGTCACCTAGTGCAG”, the binding signal is 8430 fluorescence intensity (a.u.).

Regarding “TTTTAATGTATGACGCCGTTGACTTTTTATACGTTTGACCCGGAGTCACCTAGTGCAG”, the binding signal is 32200 fluorescence intensity (a.u.).

For “TTGTATGATGCCGTTGATTTTTTTTGTCTAACGTTTAACCCGGAGTCACCTAGTGCAG”, the binding signal is 8360 fluorescence intensity (a.u.).

Regarding “CGCATAATACTTTTACTTGCACCAATCAAGTACACGCTCTCGGAGTCACCTAGTGCAG”, the binding signal is 9320 fluorescence intensity (a.u.).

For “CCCTGGCAAATGTTCTTTCTCCTCTATTTTCCATCTCCAACGGAGTCACCTAGTGCAG”, the binding signal was 9120 fluorescence intensity (a.u.).

Regarding “TATAGATTTTCGTCTCCAACGCTTGACCGTCCGTTTTATTCGGAGTCACCTAGTGCAG”, the binding signal is 12800 fluorescence intensity (a.u.).

Take “CTTGCTCGTTGTAACTGTTTAATCTATTATGTTTTTTTTTCGGAGTCACCTAGTGCAG”: the binding signal is 11000 fluorescence intensity (a.u.).

Consider “CCCACCGCTCCTCCGCGCCACGCTTCCTCGCCGCGCGCGCCGGAGTCACCTAGTGCAG”, for which the binding signal was 8390 fluorescence intensity (a.u.).

As for “ACAACTGACTTACCCTTTCTGACTTGCAGATCAATTTGTCCGGAGTCACCTAGTGCAG”, the binding signal was 9050 fluorescence intensity (a.u.).

With “TGCAGTGCGGCGTCACCTATCTCGTGGGCGCTTTCTTAGACGGAGTCACCTAGTGCAG”, the binding signal was 9080 fluorescence intensity (a.u.).

Take “CTCGGGAATTCGGGTGGTTTGGTTGGGTTTCGTGGAGAATCGGAGTCACCTAGTGCAG”: the binding signal was 18700 fluorescence intensity (a.u.).

Consider “GTTTCGTGGTGGTTGCTGGGCTTTTCGTTGGCGTGGGTGGCGGAGTCACCTAGTGCAG”, for which the binding signal is 11500 fluorescence intensity (a.u.).

For “TAGGCTATCTTTTGAAGGGAGGGGTTTTTTCATCACCTATCGGAGTCACCTAGTGCAG”, the binding signal is 17000 fluorescence intensity (a.u.).

For “GGGTTGGTGGGCCTGATGGGCTTGGTTTTAGGGTTTCGTGCGGAGTCACCTAGTGCAG”, the binding signal was 9510 fluorescence intensity (a.u.).

For “TGGGGTTGGTTTGGTTTGGAGTACATCGAGATTCGAGAGACGGAGTCACCTAGTGCAG”, the binding signal is 19900 fluorescence intensity (a.u.).

For “GTTTATCTCTATCTTTTTTTCATCTTCTCTCTATATATATCGGAGTCACCTAGTGCAG”, the binding signal is 11000 fluorescence intensity (a.u.).

On to “ATTTTAGGGGAGGGTTTTACTTAGCAACTTTCATCTTATTCGGAGTCACCTAGTGCAG”, for which the binding signal was 15800 fluorescence intensity (a.u.).

In the case of “ACGGCGAGACGGTTTGCGGCGGCGGCGGTGGGGTTGGGATCGGAGTCACCTAGTGCAG”, the binding signal was 10600 fluorescence intensity (a.u.).

Turning to “ATGGTTGGTTTCGTGCTCTGTTTTTTTTTGGGAGAATTCGCGGAGTCACCTAGTGCAG”, the binding signal is 12800 fluorescence intensity (a.u.).

For the sequence “GGTTTCGTTGGTGGGGTTTTTTCATGGTGGCTAGGGTTTTCGGAGTCACCTAGTGCAG”, the binding signal is 51100 fluorescence intensity (a.u.).

For “ACTGTTGGAGTGGGAGTGGGGAATTCTAGGGTTTTGCAATCGGAGTCACCTAGTGCAG”, the binding signal was 12300 fluorescence intensity (a.u.).

Consider “CTGCGTTTATTTGGGTTTATTTGGGGCTGAGAGAGTACATCGGAGTCACCTAGTGCAG”, for which the binding signal was 13800 fluorescence intensity (a.u.).

In the case of “ACGGGGATGACTCCGATGACTCTCCTGGCCTCGCCGCCTCCGGAGTCACCTAGTGCAG”, the binding signal is 8120 fluorescence intensity (a.u.).

Consider “ACTTGGTTCTTGCTCATCATCTTTCGCTTGCTCGTCAGCTCGGAGTCACCTAGTGCAG”, for which the binding signal is 8360 fluorescence intensity (a.u.).

On to “CCCTCTTCTCCTTTGCTTGGTCTCGTTTCGTCGCTGTCGTCGGAGTCACCTAGTGCAG”, for which the binding signal was 8260 fluorescence intensity (a.u.).

For the sequence “GAGGTCCCGTCGCTCCGGCGAGCTCCCGCCATCCGCCTCGCGGAGTCACCTAGTGCAG”, the binding signal is 8630 fluorescence intensity (a.u.).

With “ATGGCCGCTGTCTTATGTCGTCTCGTTCAAATAAAATCTCCGGAGTCACCTAGTGCAG”, the binding signal was 8370 fluorescence intensity (a.u.).
